# Reference: article PMC7862700, “An all-to-all approach to the identification of sequence-specific readers for epigenetic DNA modifications on cytosine”
# Key:
# Assay in all cases: DAPPL (digital affinity profiling via proximity ligation, sequencing); 10 mM Tris-HCl pH 7.5, 50 mM NaCl, 1 mM DTT, 4% glycerol, room temperature, 30 min; GST-TFs on glutathione beads, 16-mer random dsDNA library, 0.1% formaldehyde crosslink after washing; high values mean tight binding
# Conditions in all cases: protein: recombinant; tags: N-terminal GST; dsDNA, one strand shown
# [1] = target: T1, ERG (Homo sapiens, UniProt P11308 1-479)
# T1 sequence: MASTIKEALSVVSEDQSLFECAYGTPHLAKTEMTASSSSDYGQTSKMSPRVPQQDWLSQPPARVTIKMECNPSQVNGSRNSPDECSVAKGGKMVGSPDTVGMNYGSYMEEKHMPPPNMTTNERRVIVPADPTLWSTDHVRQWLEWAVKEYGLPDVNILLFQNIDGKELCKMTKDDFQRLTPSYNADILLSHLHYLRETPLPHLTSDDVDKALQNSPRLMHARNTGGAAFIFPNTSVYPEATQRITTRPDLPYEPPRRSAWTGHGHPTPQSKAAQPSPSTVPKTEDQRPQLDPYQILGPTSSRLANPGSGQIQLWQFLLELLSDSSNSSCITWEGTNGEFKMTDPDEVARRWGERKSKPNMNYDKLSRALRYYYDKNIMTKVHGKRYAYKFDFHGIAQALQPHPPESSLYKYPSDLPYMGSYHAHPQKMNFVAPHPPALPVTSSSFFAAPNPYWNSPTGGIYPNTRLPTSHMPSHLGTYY
# In short: (§1)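 Binding signal is each hexamer's read frequency for a factor divided by its frequency in the tag-only sample. The factors were GST-fused human transcription factors from yeast, captured on glutathione beads, DNA-barcoded and pooled with that sample. Pools were incubated with 200 nmole of a random double-stranded 16-mer DNA library in Tris/NaCl/DTT/glycerol buffer at room temperature for 30 min, then washed, crosslinked with 0.1% formaldehyde, proximity-ligated with BsaI/T4 ligase (1 h, 37 °C), PCR-amplified and sequenced on an Illumina NextSeq500.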
# [2] = target: ELF1 (Homo sapiens, UniProt P32519 1-619)
# In short: as §1
# [3] = target: T2, EHF (Homo sapiens, UniProt Q9NZC4 1-300)
# T2 sequence: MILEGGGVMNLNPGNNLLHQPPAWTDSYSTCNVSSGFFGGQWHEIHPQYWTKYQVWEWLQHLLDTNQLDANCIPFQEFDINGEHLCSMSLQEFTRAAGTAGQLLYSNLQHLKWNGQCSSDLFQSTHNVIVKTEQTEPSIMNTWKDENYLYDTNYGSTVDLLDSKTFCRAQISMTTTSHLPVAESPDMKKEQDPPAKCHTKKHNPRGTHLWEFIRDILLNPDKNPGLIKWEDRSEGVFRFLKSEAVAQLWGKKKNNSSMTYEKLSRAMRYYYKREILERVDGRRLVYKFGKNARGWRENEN
# In short: as §1
# [4] = target: ETV5 (Homo sapiens, UniProt P41161 1-510)
# In short: as §1
# [5] = target: T3, ELK4 (Homo sapiens, UniProt P28324-2 1-405)
# T3 sequence: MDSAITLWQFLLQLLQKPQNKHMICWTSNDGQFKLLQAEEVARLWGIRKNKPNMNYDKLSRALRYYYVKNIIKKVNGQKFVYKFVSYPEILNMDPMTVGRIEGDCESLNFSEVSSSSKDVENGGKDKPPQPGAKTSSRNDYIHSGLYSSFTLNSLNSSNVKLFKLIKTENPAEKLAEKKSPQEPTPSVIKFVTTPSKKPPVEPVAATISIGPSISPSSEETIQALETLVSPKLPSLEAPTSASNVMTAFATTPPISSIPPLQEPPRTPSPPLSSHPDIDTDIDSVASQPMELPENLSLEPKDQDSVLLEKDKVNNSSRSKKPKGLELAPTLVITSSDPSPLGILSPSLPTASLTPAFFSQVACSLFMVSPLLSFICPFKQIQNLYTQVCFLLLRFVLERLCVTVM
# In short: as §1
# [6] = target: T4, ETV2 (Homo sapiens, UniProt O00321 1-342)
# T4 sequence: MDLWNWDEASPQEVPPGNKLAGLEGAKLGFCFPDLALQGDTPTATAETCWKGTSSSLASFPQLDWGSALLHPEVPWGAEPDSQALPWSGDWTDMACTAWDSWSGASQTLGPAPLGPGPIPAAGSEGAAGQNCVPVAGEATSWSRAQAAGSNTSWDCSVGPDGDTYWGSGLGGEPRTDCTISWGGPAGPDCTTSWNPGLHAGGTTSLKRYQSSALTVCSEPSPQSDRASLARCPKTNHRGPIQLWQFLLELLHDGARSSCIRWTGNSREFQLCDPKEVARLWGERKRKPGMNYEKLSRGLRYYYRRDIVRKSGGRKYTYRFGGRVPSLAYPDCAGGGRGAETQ
# In short: as §1
# [7] = target: T5, ELF3 (Homo sapiens, UniProt P78545 1-371)
# T5 sequence: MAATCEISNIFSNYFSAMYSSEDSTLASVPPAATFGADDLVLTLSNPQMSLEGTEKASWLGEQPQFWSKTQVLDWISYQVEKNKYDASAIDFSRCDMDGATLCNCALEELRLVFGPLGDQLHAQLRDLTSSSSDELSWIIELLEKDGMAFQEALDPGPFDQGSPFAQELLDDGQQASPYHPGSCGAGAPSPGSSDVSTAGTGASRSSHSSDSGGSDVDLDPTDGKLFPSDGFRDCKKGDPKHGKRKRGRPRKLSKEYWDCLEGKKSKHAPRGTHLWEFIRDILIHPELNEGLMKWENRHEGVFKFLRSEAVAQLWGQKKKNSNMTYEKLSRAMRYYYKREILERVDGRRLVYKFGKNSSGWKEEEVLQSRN
# In short: as §1
# [8] = target: T6, ERF (Homo sapiens, UniProt P50548 1-548)
# T6 sequence: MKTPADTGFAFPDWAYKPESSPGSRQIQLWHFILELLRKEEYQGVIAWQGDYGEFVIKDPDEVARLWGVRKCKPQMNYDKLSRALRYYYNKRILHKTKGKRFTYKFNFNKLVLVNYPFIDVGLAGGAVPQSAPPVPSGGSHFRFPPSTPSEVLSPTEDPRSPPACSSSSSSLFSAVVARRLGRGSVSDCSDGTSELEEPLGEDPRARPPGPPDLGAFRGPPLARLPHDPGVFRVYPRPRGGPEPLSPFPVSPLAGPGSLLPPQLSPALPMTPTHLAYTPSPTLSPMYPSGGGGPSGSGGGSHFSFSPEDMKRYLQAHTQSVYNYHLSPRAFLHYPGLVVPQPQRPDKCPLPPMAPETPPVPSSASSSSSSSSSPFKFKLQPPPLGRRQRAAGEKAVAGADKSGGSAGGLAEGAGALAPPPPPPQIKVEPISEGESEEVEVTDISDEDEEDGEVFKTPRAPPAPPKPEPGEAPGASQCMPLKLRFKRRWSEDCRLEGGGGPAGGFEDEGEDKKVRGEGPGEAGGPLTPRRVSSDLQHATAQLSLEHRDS
# In short: as §1
# [9] = target: T7, ETV3L (Homo sapiens, UniProt Q6ZN32 1-361)
# T7 sequence: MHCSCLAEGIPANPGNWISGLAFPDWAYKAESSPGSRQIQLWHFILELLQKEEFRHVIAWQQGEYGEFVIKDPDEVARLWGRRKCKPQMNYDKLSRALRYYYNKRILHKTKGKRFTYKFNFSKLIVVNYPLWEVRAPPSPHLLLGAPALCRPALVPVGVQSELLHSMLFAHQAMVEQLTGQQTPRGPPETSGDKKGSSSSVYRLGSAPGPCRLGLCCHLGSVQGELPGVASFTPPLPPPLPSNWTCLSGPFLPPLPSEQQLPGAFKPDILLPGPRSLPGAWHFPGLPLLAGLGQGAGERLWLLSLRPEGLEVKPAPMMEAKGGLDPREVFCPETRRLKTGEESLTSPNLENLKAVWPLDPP
# In short: as §1
# [10] = target: T8, ETS2 (Homo sapiens, UniProt P15036 1-469)
# T8 sequence: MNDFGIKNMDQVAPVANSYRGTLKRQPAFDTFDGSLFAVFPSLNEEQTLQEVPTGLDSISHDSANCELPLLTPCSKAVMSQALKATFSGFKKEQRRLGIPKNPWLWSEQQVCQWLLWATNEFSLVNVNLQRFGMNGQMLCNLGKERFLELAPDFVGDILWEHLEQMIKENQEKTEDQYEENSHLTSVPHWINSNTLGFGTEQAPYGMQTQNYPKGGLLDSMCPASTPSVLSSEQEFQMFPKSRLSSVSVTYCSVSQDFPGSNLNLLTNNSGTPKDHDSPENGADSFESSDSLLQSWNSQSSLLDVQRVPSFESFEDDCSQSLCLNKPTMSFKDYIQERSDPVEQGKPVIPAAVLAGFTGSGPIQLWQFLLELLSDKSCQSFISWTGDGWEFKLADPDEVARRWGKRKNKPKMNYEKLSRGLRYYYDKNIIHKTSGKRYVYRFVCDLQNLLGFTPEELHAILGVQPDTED
# In short: as §1
# [11] = target: T9, ETV7 (Homo sapiens, UniProt Q9Y603 1-341)
# T9 sequence: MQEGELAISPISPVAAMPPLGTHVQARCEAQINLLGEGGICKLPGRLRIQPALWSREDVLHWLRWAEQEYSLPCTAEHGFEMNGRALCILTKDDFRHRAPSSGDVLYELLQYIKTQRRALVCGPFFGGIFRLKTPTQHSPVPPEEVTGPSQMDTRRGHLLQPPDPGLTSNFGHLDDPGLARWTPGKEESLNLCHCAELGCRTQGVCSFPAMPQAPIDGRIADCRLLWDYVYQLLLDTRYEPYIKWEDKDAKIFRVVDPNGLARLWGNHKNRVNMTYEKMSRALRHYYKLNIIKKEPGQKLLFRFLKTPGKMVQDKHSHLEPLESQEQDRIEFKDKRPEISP
# In short: as §1
# [12] = target: T10, ETV3 (Homo sapiens, UniProt P41162-2 1-143)
# T10 sequence: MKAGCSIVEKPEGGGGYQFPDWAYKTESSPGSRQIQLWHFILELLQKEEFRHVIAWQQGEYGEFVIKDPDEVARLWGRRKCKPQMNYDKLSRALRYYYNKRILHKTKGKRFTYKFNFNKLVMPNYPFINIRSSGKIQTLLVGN
# In short: as §1
# [13] = target: ETV6 (Homo sapiens, UniProt P41212 1-452)
# In short: as §1
# ETV6, sequence (P41212 whole entry): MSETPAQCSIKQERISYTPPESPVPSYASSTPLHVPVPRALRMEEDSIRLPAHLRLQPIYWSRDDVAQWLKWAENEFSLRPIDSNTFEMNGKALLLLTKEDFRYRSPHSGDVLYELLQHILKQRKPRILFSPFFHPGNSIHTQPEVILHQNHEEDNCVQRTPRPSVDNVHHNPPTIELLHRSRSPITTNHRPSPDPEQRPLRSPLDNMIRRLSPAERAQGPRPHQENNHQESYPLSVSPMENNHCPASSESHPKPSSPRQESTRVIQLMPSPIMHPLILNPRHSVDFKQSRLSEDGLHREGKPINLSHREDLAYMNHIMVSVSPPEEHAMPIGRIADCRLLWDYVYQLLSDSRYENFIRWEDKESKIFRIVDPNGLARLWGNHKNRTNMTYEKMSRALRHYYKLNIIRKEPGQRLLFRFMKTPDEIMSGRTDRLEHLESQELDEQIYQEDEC
# ELF1, sequence (P32519 whole entry): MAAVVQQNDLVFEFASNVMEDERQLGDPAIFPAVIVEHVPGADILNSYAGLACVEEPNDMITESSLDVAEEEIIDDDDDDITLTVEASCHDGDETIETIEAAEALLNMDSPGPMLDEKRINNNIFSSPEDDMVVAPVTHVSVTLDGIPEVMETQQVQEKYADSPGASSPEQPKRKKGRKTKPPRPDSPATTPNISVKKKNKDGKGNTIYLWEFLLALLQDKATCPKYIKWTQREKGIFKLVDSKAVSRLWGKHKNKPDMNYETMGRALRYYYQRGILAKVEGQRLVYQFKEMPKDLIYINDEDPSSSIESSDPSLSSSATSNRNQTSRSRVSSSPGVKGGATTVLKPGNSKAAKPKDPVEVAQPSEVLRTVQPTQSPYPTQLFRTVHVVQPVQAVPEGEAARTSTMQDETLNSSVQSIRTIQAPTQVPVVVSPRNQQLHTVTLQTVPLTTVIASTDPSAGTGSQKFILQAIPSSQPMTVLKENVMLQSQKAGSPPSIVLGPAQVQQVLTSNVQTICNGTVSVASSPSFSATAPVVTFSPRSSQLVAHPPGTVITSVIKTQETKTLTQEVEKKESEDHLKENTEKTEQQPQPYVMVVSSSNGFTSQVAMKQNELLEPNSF
# ETV5, sequence (P41161 whole entry): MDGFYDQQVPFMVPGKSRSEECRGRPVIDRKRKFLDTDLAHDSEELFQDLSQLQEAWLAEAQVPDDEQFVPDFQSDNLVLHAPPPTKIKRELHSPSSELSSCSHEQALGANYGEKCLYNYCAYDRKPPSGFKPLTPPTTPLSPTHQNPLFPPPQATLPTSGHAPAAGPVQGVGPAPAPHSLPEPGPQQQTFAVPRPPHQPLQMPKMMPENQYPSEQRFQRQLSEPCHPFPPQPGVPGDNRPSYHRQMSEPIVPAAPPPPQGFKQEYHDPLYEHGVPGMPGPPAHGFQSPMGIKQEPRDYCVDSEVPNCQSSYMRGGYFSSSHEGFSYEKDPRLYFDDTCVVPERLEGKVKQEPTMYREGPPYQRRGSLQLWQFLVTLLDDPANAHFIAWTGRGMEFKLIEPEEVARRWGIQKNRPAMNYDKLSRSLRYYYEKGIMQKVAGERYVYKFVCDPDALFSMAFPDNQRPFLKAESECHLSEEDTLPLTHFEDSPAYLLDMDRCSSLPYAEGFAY
sequence,measurement,setting,value
TCAAGC,binding signal,[1],"1.01 fold enrichment (6-mer frequency, TF over GST control)"
same,binding signal,[2],"1 fold enrichment (6-mer frequency, TF over GST control)"
same,binding signal,[3],"1.01 fold enrichment (6-mer frequency, TF over GST control)"
same,binding signal,[4],"1.02 fold enrichment (6-mer frequency, TF over GST control)"
same,binding signal,[5],"1.01 fold enrichment (6-mer frequency, TF over GST control)"
same,binding signal,[6],"1.09 fold enrichment (6-mer frequency, TF over GST control)"
same,binding signal,[7],"1.04 fold enrichment (6-mer frequency, TF over GST control)"
same,binding signal,[8],"1.06 fold enrichment (6-mer frequency, TF over GST control)"
same,binding signal,[9],"1.08 fold enrichment (6-mer frequency, TF over GST control)"
same,binding signal,[10],"1 fold enrichment (6-mer frequency, TF over GST control)"
same,binding signal,[11],"1.04 fold enrichment (6-mer frequency, TF over GST control)"
same,binding signal,[12],"1.08 fold enrichment (6-mer frequency, TF over GST control)"
same,binding signal,[13],"1.03 fold enrichment (6-mer frequency, TF over GST control)"
